According to the supplement of paper PMC6555819:

How the values were obtained:
Assay in all cases: PBM binding z-score (relative to random genomic background probes); higher = stronger binding; sequences stand for … in GC…GCGATTGACAGCGTAGAATGAAGG
[1] = test system: FXR:RXRa (NR concentration 270 nM, RXRa partner concentration 90 nM)
In short: (§1)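 Binding buffer was PBS pH 7.4 with 2% milk, 0.02% Triton X-100, 1 mM DTT, 0.2 mg/mL BSA and 0.4 mg/ml salmon testes DNA. In it, ligand-free nuclear receptor dimers were incubated 1 h on custom Agilent 4×180K protein-binding microarrays carrying double-stranded probes. Antibodies against each partner (one per run) detected binding, and z-scores were calculated against random background probes after regression normalization of scanned fluorescence.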

[2] = test system: LXRa:RXRa (NR concentration 270 nM, RXRa partner concentration 90 nM)
In short: as §1

[3] = test system: LXRa homodimer (NR concentration 270 nM)
In short: as §1

[4] = test system: LXRb:RXRa (NR concentration 270 nM, RXRa partner concentration 90 nM)
In short: as §1

[5] = test system: LXRb homodimer (NR concentration 270 nM)
In short: as §1

[6] = test system: PPARa:RXRa (NR concentration 270 nM, RXRa partner concentration 90 nM)
In short: as §1

[7] = test system: PPARg:RXRa (NR concentration 180 nM, RXRa partner concentration 90 nM)
In short: as §1

[8] = test system: PPARg:RXRa 270nM:90nM, anti-RXR (NR concentration 270 nM, RXRa partner concentration 90 nM)
In short: as §1

[9] = test system: PPARg:RXRa 30nM:10nM, anti-RXR (NR concentration 30 nM, RXRa partner concentration 10 nM)
In short: as §1

[10] = test system: PPARg:RXRa 90nM:30nM, anti-RXR (NR concentration 90 nM, RXRa partner concentration 30 nM)
In short: as §1

[11] = test system: PPARg:RXRa DBDmut IVT, anti-RXR (DBD mutation: RXRa K156A/R161A, NR concentration 270 nM, RXRa partner concentration 90 nM)
In short: as §1

[12] = test system: PPARg:RXRa IVT, anti-PPARg (NR concentration 270 nM, RXRa partner concentration 90 nM)
In short: as §1

[13] = test system: PPARg DBDmut:RXRa IVT, anti-PPARg (DBD mutation: PPARg1 K132A/R137A, NR concentration 270 nM, RXRa partner concentration 90 nM)
In short: as §1

[14] = test system: PPARg DBDmut IVT, anti-PPARg (DBD mutation: PPARg1 K132A/R137A, NR concentration 270 nM)
In short: as §1

[15] = test system: PPARg homodimer (NR concentration 180 nM)
In short: as §1

[16] = test system: PXR:RXRa (NR concentration 270 nM, RXRa partner concentration 90 nM)
In short: as §1

[17] = test system: PXR homodimer (NR concentration 270 nM)
In short: as §1

[18] = test system: RARa:RXR (NR concentration 270 nM, RXRa partner concentration 90 nM)
In short: as §1

[19] = test system: RARa homodimer (NR concentration 270 nM)
In short: as §1

[20] = test system: RARb:RXRa (NR concentration 270 nM, RXRa partner concentration 90 nM)
In short: as §1

Sequence	PBM binding z-score [1]	PBM binding z-score [2]	PBM binding z-score [3]	PBM binding z-score [4]	PBM binding z-score [5]	PBM binding z-score [6]	PBM binding z-score [7]	PBM binding z-score [8]	PBM binding z-score [9]	PBM binding z-score [10]	PBM binding z-score [11]	PBM binding z-score [12]	PBM binding z-score [13]	PBM binding z-score [14]	PBM binding z-score [15]	PBM binding z-score [16]	PBM binding z-score [17]	PBM binding z-score [18]	PBM binding z-score [19]	PBM binding z-score [20]
ATCTATAGGTAAAAGTTCAGTGAATCCCGAGGAT	0.696	1.58	1.09	1.06	0.602	3.99	6.8	6.94	5.53	7.36	1.4	3.05	1.78	1.92	1.04	2.17	1.35	1.84	1.06	2.29
TCCCGGAGGACACGAAAGGTCAGAGCTCGACATC	3.13	3.95	2.89	2.93	-0.374	3.45	1.51	2.59	2.05	2.49	1.58	1.17	-0.696	-0.402	2.86	3.87	0.5	4.24	1.11	4.25
TCATATAGGTAAAGGTGAAAATCGAACGATATGA	1.01	1.19	-0.224	1.35	0.0615	3.15	4.11	4.4	4.25	4.59	3.76	4.08	1.54	1.02	0.818	0.873	0.241	1.5	0.976	1.73
CCGACTGGGGCAAAGCTTACCATACTCAGTACGA	-0.466	-0.638	-0.547	-0.287	-0.784	0.592	1.53	2.52	0.444	2.26	4.39	2.85	-0.291	-0.457	0.119	-0.708	-0.701	-0.665	-0.639	0.229
CCTACTGGGCCAAAGGTCATTGAGTCCAATGCTC	4.97	5.37	3.87	4.99	0.584	6.7	11.6	9.86	10.1	10.7	5.06	6.83	0.176	-0.111	2.47	6.16	12.7	5.99	1.14	4.71
ACTAGTTCGTCAGCTGAGGTCACACACAATTCGG	3.55	3.53	2.68	4.09	0.796	4.03	1.75	2.28	0.594	1.5	0.735	2.22	0.493	1.22	2.47	5.11	2.76	4.66	1.82	3.52
ATATGTAGGTTACAGCCGGGTCATTCAGGCTATG	2.26	3.47	0.993	2.28	0.202	4.51	5.97	5.46	2.52	4.67	7.69	7.35	1.69	1.39	1.97	3.43	1.66	3.51	0.487	2.26
ATCTCTAGGTAAAAGTCCAGTGAATCCCGAGGAT	0.192	0.0512	-0.0646	-0.297	0.61	0.598	1.24	3.02	1.28	2.94	2.07	1.54	0.922	0.924	0.148	-0.1	0.357	-0.148	0.615	0.582
GCAGACAGGTGAAACGCAGGTAAGTCAGGGTGGC	-0.334	-0.134	-0.679	-0.502	-0.938	0.476	0.369	-0.16	-0.946	-0.534	0.702	0.327	-0.327	-0.89	-0.504	-0.471	-0.705	0.101	-0.533	0.61
GCATAAAGGTAATACAAGGTGAAAGTCCGATTGT	0.963	4.21	0.396	1.65	-0.394	2.06	0.943	1.72	0.61	0.948	0.839	1.67	0.773	0.759	0.757	1.42	-0.0245	1.99	0.262	1.11
CCGACTCGGGCAAGGTTACCATAACGCACAGCCA	-0.303	0.69	-0.249	0.349	-1.13	0.95	1.01	0.916	-0.148	-7.81e-07	0.68	0.196	-0.901	-1.26	-0.121	0.246	-0.0787	0.655	-0.459	1.33
ATCTCTAGGTAACCAAGTTGAGTGAATGCCGAAC	0.189	0.0773	0.252	0.0776	0.391	0.54	0.337	0.316	-0.0449	0.238	3.51	2.64	0.787	1.26	0.031	-0.00792	0.194	0.144	0.0193	0.243
GTTAGCAGGCCATTTGGGTCACTCAATGACGGGC	0.439	0.0472	-0.523	0.205	-0.589	1.36	0.776	0.698	-0.489	0.0806	2.37	2.61	-0.276	-0.494	-0.0267	0.566	0.185	0.925	-0.249	1.52
AGTGAAAGTTCACTAGGTAACGTAAGATTCAGCT	4.44	5.02	3.08	2.88	0.454	4.5	6.12	6.07	3.52	5.3	2.6	4.86	1.41	0.57	2.04	3.61	2	3.07	0.607	4.44
CGTCCAAGGTCAGAGAGGTCAGTGAATGCCGAGT	6.03	5.21	3	4.19	0.123	4.72	3.4	4.41	0.873	3.2	3.16	3.45	0.28	-0.412	5.38	6.23	12.3	5.74	3.8	5.21
